In PubChem BioAssay (NCI):
The panel holds about 79,000 compounds, 15% with a hit somewhere; the sample as a whole holds those more often. The source made the active and inactive calls. Cut-off read from the data, not from the text of the source: active = growth inhibition above about 70%; inactive = the rest.

How the values were obtained:
[1] = NCI Yeast Anticancer Drug Screen. Data for the wt1 strain (AID 149);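 note: 0% = growth of vehicle-treated wt1 cultures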; conditions: S. cerevisiae wt1 strain (SPY 50644) growth inhibition, active compounds read high
Procedure, shortened: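 Growth inhibition read against vehicle controls after compound exposure of the wt1 yeast strain.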

[2] = NCI Yeast Anticancer Drug Screen. Data for the rad50EPP+ strain (AID 151);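 note: 0% = growth of vehicle-treated control cultures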; conditions: S. cerevisiae rad50 mutant strain, active compounds read high
Procedure, shortened: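 rad50EPP+ yeast treated with test compounds. Readout: growth vs vehicle control.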

[3] = NCI Yeast Anticancer Drug Screen. Data for the rad50 strain (AID 155);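 note: 0% = growth of vehicle-only cultures of the same strain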; conditions: S. cerevisiae rad50 strain growth inhibition, active compounds read high
Procedure, shortened: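 Readout: growth inhibition relative to vehicle-treated cultures. Compound exposure was carried out in a genetically defined yeast strain deficient in DNA damage repair.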

[4] = NCI Yeast Anticancer Drug Screen. Data for the mec2-1 strain (AID 157); conditions: S. cerevisiae mec2-1 strain, active compounds read high
Procedure, shortened: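 Growth inhibition is read against vehicle-treated controls after compound exposure of the mec2-1 yeast strain, which is defective in DNA damage repair or cell cycle control.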

[5] = NCI Yeast Anticancer Drug Screen. Data for the rad14 strain (AID 159);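 note: 0% = growth of vehicle-treated control cultures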; conditions: S. cerevisiae rad14 strain growth inhibition, active compounds read high
Procedure, shortened: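 Growth inhibition vs vehicle controls; genetically altered yeast strain (DNA damage repair defect) treated with test compounds.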

[6] = NCI Yeast Anticancer Drug Screen. Data for the sgs1 mgt1 strain (AID 161);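 note: 0% = growth of cultures given vehicle only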; conditions: S. cerevisiae sgs1 mgt1 strain, active compounds read high
Procedure, shortened: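 Percent growth inhibition was derived by comparing compound-exposed mutant yeast with vehicle-exposed cultures. The strain carries alterations in DNA damage repair.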

[7] = NCI Yeast Anticancer Drug Screen. Data for the CLN2oe strain (AID 163);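 note: 0% = growth of vehicle-only control cultures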; conditions: S. cerevisiae CLN2oe strain, active compounds read high
Procedure, shortened: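 Compound-treated yeast; growth vs vehicle ctrl = % inhibition. Genetically altered strain (cell-cycle control).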

[8] = NCI Yeast Anticancer Drug Screen. Data for the cln2 rad14 strain (AID 165);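 note: 0% = growth equal to vehicle treated cultures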; conditions: S. cerevisiae cln2 rad14 strain, active compounds read high
Procedure, shortened: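 Growth inhibition, relative to vehicle-treated controls, is the read-out. The test organism is a yeast strain with defined genetic alterations, cln2 rad14.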

[9] = NCI Yeast Anticancer Drug Screen. Data for the bub3 strain (AID 167); conditions: S. cerevisiae bub3 mutant strain, active compounds read high
Procedure, shortened: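 Readout: yeast growth inhibition, expressed relative to vehicle-only wells. The test organism is a mutant strain from a panel with lesions in DNA repair or checkpoint genes.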

[10] = NCI Yeast Anticancer Drug Screen. Data for the wt2 strain (AID 169);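 note: 0% = growth of vehicle-treated yeast cultures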; conditions: S. cerevisiae wt2 strain growth inhibition, active compounds read high
Procedure, shortened: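 Compound exposure of yeast; growth compared with vehicle controls; inhibition reported.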

[11] = NCI Yeast Anticancer Drug Screen. Data for the mlh1 strain (AID 171);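 note: 0% = growth of vehicle-treated control cultures of the same strain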; conditions: S. cerevisiae mlh1 strain growth inhibition, active compounds read high
Procedure, shortened: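 Compounds are applied to a genetically altered yeast strain, and its growth is compared with that of vehicle-treated cultures to give percent inhibition.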

[12] = NCI Yeast Anticancer Drug Screen. Data for the sgs1 strain (AID 173);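 note: 0% = growth of vehicle-only control cultures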; conditions: S. cerevisiae sgs1 mutant, active compounds read high
Procedure, shortened: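 Compounds applied to genetically altered yeast; growth compared with vehicle-treated cultures to give % inhibition.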

[13] = NCI Yeast Anticancer Drug Screen. Data for the mlh1 rad18 strain (AID 175); conditions: S. cerevisiae mlh1 rad18 strain growth inhibition, active compounds read high
Procedure, shortened: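 Cells of a genetically altered yeast strain, deficient in DNA damage repair, were treated with compound. Their growth was then compared with that of vehicle-treated cultures to give inhibition.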

[14] = NCI Yeast Anticancer Drug Screen. Data for the rad18 strain (AID 177); conditions: S. cerevisiae rad18 mutant growth inhibition, active compounds read high
Procedure, shortened: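 Compounds are applied to a repair-deficient yeast strain, and growth is compared with that of vehicle-treated cultures to give percent inhibition.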

[15] = at 5.0 µM (retest, dose inferred, filed as 0.5)
[16] = at 50.0 µM (retest, dose inferred, filed as 5.0)

Measured: growth inhibition

CSC(=Nc1ccccc1)N(c1ccccc1)c1nc(=[N+](C)C)ss1
inactive: [1]; at 1.2 µM -2% | [1]; at 3.7 µM 7% | [1]; at 11.0 µM 54% | [2]; at 1.2 µM -1% | [2]; at 3.7 µM -5% | [2]; at 11.0 µM 23% | [3]; at 1.2 µM 3% | [3]; at 3.7 µM 13% | [3]; [15] 56% | [4]; at 1.2 µM 2% | [4]; at 3.7 µM 9% | [4]; [15] 26% | [5]; at 1.2 µM -5% | [5]; at 3.7 µM 7% | [6]; [15] 58% | [7]; at 1.2 µM -12% | [7]; at 3.7 µM -11% | [7]; at 11.0 µM 14% | [8]; [15] -1% | [9]; at 1.2 µM 1% | [9]; at 3.7 µM 22% | [9]; [15] 37% | [10]; at 1.2 µM 0% | [10]; at 3.7 µM 17% | [11]; at 1.2 µM -1% | [11]; at 3.7 µM 10% | [12]; at 1.2 µM 3% | [12]; at 3.7 µM 24% | [13]; [15] 44% | [14]; at 1.2 µM 4% | [14]; at 3.7 µM 34%
active: [1]; at 33.0 µM 93% | [1]; at 100.0 µM 98% | [2]; at 33.0 µM 87% | [2]; at 100.0 µM 97% | [3]; at 11.0 µM 93% | [3]; at 33.0 µM 98% | [3]; [16] 99% | [3]; at 50.0 µM 98.4% | [3]; at 100.0 µM 99% | [4]; at 11.0 µM 80% | [4]; at 33.0 µM 97% | [4]; [16] 99% | [4]; at 50.0 µM 99.3% | [4]; at 100.0 µM 99% | [5]; at 11.0 µM 92% | [5]; at 33.0 µM 99% | [5]; at 100.0 µM 99% | [6]; [16] 99% | [6]; at 50.0 µM 98.6% | [7]; at 33.0 µM 80% | [7]; at 100.0 µM 98% | [8]; [16] 98% | [8]; at 50.0 µM 93.4% | [9]; at 11.0 µM 85% | [9]; at 33.0 µM 93% | [9]; [16] 98% | [9]; at 50.0 µM 98.5% | [9]; at 100.0 µM 99% | [10]; at 11.0 µM 87% | [10]; at 33.0 µM 97% | [10]; at 100.0 µM 99% | [11]; at 11.0 µM 88% | [11]; at 33.0 µM 99% | [11]; at 100.0 µM 99% | [12]; at 11.0 µM 91% | [12]; at 33.0 µM 98% | [12]; at 100.0 µM 99% | [13]; [16] 98% | [13]; at 50.0 µM 98.6% | [14]; at 11.0 µM 93% | [14]; at 33.0 µM 98% | [14]; at 100.0 µM 98%
